Compound activity (PubChem BioAssay)
Most compounds without a hit are left out; they make up all but 2.3% or so of the library.
HttQ103 aggreg – qHTS Multiplex Assay to Identify Dual Action Probes in a Cell Model of Huntington: Aggregate Formation (GFP); hit rate 1.1% among 220,000; Potency, µM (highest dose often 46.1 µM), hits mostly inhibitors; PC12 HttQ103-GFP aggregates, Acumen cytometry, 40 h; further: nearly all actives have a fitted effect of over 60% in size
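Multiplexed with ATP-based cell death, this channel scores GFP aggregates in PC12 cells expressing inducible HTTex1-Q103-GFP. Induction used 100 nM tebufenozide; compounds were tested in concentration series.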
HTT cytoprotect – qHTS Multiplex Assay to Identify Dual Action Probes in a Cell Model of Huntington: Cytoprotection (ATP); PC12 HTT-Q103 induced, cytoprotection, ATP luminescence, 40 h; Potency, µM (highest dose often 56.4 µM), hits mostly activators; hit rate 0.14% among 230,000; AID 1471, 2008; further: nearly all actives have a fitted effect of over 45% in size
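Cells were plated at 1500 per well in phenol red-free DMEM with 5% equine and 5% calf serum. Tebufenozide (100 nM final) and compounds were added, then ATPlite reagent, and luminescence was read.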
FBPA coupling cs – qHTS Assay for Inhibitors of Fructose-1,6-bisphosphate Aldolase from Giardia Lamblia: Coupling assay counterscreen; coupling enzyme system counterscreen, AmpLite Red fluorescence; activity change, negative = inhibition, % at 58.2 µM, hits read low; hit rate 0.67% among 290,000; in the data active means activity change below about -30%
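Compounds tested against the coupling enzymes alone at 57.5 uM final; readout was AmpLite Red fluorescence (525/598 nm) after 20 min at RT.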
GoLoco inh red – qHTS Assay for Inhibitors of RGS12 GoLoco Motif Activity (Red Fluorophore); Guanine nucleotide-binding protein G(i) subunit alpha-1 (Homo sapiens), P63096; AID 880, 2007; Potency, µM (series often up to 61.6 µM), hits mostly inhibitors; Gai1:RGS12 GoLoco peptide FP, rhodamine, 10 min; hit rate 0.44% among 230,000; active means well fitted inhibition curve with a large enough effect, not every such curve was filed as active; inactive means no such curve, though single readings can be large or run the other way; further: nearly all actives have a fitted effect of over 30% in size
KDM4E inh – qHTS Assay for Inhibitors of Human Jumonji Domain Containing 2E (JMJD2E) | Lysine-specific demethylase 4E (Homo sapiens), B2RXH2 | JMJD2E catalytic domain, FDH-coupled NADH fluorescence (FDH is formaldehyde dehydrogenase) | Potency, µM (highest dose often 57.1 µM), most hits filed as inhibitors | hit rate 1.6% among 230,000 | AID 2147, 2009; active means well fitted inhibition curve with a large enough effect, not every such curve was filed as active; inconclusive means small, poorly fitted or top-dose-only effect, or another doubt; inactive means no such curve, though single readings can be large or run the other way; further: nearly all actives have a fitted effect of over 50% in size
Target sequence (B2RXH2 1-337 limits assumed): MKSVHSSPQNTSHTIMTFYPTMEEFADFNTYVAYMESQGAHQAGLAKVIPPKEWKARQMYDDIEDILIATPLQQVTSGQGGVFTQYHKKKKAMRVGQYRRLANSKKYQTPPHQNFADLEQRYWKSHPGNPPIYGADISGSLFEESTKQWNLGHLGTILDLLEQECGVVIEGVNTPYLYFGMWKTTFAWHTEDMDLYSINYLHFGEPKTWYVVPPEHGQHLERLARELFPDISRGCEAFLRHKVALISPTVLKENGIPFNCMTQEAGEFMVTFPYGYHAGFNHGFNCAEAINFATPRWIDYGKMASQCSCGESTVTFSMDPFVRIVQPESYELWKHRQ
VDR inhibitor – Inhibitors of the vitamin D receptor (VDR): qHTS | Vitamin D3 receptor (Homo sapiens), P11473 | VDR-SRC2-3 peptide fluorescence polarization, 2 h | Potency, µM, usual class: inhibitors | hit rate 0.93% among 400,000
Target sequence (P11473 whole entry, looked up): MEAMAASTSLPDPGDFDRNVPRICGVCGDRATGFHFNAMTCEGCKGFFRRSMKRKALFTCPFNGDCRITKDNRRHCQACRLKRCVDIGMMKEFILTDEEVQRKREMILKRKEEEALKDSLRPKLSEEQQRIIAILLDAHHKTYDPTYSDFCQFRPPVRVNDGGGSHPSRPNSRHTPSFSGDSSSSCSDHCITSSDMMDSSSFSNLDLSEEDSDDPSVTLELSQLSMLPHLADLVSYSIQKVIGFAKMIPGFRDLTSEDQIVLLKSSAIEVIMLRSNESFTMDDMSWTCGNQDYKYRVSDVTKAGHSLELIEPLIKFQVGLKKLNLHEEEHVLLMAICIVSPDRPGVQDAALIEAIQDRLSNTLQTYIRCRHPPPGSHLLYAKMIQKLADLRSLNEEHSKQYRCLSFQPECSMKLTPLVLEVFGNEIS
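After 23 nl compound addition and a short centrifugation, plates sat for 2 hours at ambient temperature; polarization of fluorescence then indicated loss of VDR binding to peptide SRC2-3.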
A number is an active result; – = inactive; ? = inconclusive; · = no result shown; ! = not confirmed by another sample; [ ] = dose if it differs, or a comment. Unless noted, the call rests on the fitted dose curve; in most records, active means well fitted curve in the direction sought with a large enough effect; inconclusive means small, poorly fitted or top-dose-only effect, or another doubt; inactive means no such curve, though single readings can be large; an effect the other way counts as inactive or inconclusive.

SMILES | HttQ103 aggreg | HTT cytoprotect | FBPA coupling cs | GoLoco inh red | KDM4E inh | VDR inhibitor
Cc1ccc([N+](=O)[O-])c(C)[n+]1C | – | – | – | – | 18µM | –
O=S(=O)(Nc1cc(Sc2cccc3cccnc23)c(O)c2ccccc12)c1ccccc1 | ? | · | -55 | – | 28µM | ·
Cc1ccc(Nc2nc(N)nc(CC#N)n2)cc1 | 6.3µM | – | – | – | – | –
C/C(=N\Nc1nnc(C)c(=O)[nH]1)C(=O)O | – | – | -51 | – | – | –
COc1cc(/C=N/NC(=O)c2cc3ccccc3cc2O)ccc1OCCN1CCCCC1 | 20µM | · | – | – | – | –
CCOC(=O)c1c(C)oc2c1c(C=NCCO)c(O)c1ccccc12 | ? | – | -64.9 | – | – | –
O=C1CCCC(O)=C1N=Nc1ccc(C(=O)O)cc1 | –[9.22 µM] | –[10 µM] | – | – | ? | –
O=c1ccsn1Cc1ccccc1 | ? | – | – | – | – | ?
Fc1ccc(COc2ccccc2C(=S)N2CCCC2)cc1 | – | · | – | – | – | 50µM
COc1cccc(CNC(=O)C2CCN(c3nnc(-n4c(C)ccc4C)s3)CC2)c1 | · | · | · | · | · | –
COc1ccc(CNc2ncnc3c2c(-c2ccccc2)cn3-c2ccc(C)c(Cl)c2)cc1 | · | · | · | · | · | –
CCn1c2ccccc2c2cc(C3C(C#N)=C(N)Oc4n[nH]c(COC)c43)ccc21 (centres undefined) | – | – | – | – | 10µM | –
COc1cc(N(C)C)cc(CN(C)CCc2ccc([N+](=O)[O-])cc2)c1O | · | · | -54.3 | · | · | 2.51µM
O=C(Cn1cnc([N+](=O)[O-])n1)N/N=C/c1ccccc1O | 8.9µM | – | – | – | 25µM | –
COc1ccc(C(=O)C(CN2CCOCC2)c2ccccc2)cc1 (centres undefined) | · | 22.4µM | – | – | – | –
CN(C)c1nc(C=C(C#N)C#N)c(Cl)n1-c1ccc(F)cc1 | ? | – | – | – | – | 25µM
COc1ccc(-c2nc3ccccc3o2)cc1NC(=O)c1cccc2c(Cl)cccc12 | · | · | · | · | · | –
O=C(CSCc1ccc(C(=O)O)cc1)Nc1ccccc1 | –[9.22 µM] | ? | – | – | – | –
Cc1ccccc1-n1nnnc1Sc1nnnn1-c1ccccc1 | 14.1µM | – | – | – | – | –
CCC1Nc2ncnc(N3CCN(c4ccccc4)CC3)c2N(Cc2ccc(OC)cc2)C1=O (centres undefined) | · | · | · | · | · | –
COc1cccc(/C=N/NC(=O)CNC(=O)COc2cccc(C)c2)c1O | –[9.22 µM] | –[10 µM] | – | – | 2.8µM | –
COc1ccc(N2CCN(C(=O)c3cnc(N4CCCC4)nc3C)CC2)cc1 | · | · | · | · | · | –
CCn1c(C)cc(/C=C2\NC(=O)N(CC(=O)Nc3cccc(C)c3)C2=O)c1C | – | – | – | – | ? | –
Cc1ccc(Nc2cc(C)c3c(O)cccc3n2)cc1C | –[9.22 µM] | –[10 µM] | -37 | – | ? | –
O=C1C=C(N2CCOCC2)c2ccccc2C1=O | · | · | -66 | · | · | ?
SMILES | HttQ103 aggreg | HTT cytoprotect | FBPA coupling cs | GoLoco inh red | KDM4E inh | VDR inhibitor
CCOC(=O)c1nnn(CC(=O)N2N=C(c3ccc(Cl)cc3)CC2c2ccccc2)c1C(=O)OCC (centres undefined) | – | –[1.9 µM] | – | – | ? | –
O=C1C(Cl)=C(NCCCO)C(=O)c2ccccc21 | ? | – | -38.0 | – | – | –
CCOCCCNC(=O)c1c(N)n(-c2ccc(S(N)(=O)=O)cc2)c2nc3ccccc3nc12 | – | – | – | – | ? | –
COC(=O)c1c(NC(=O)/C=C/C(=O)O)sc(C)c1-c1ccc(C)cc1 | –[9.22 µM] | –[10 µM] | – | – | – | ?
CN(C)c1nc(Nc2ccc(F)cc2)nc(Oc2ccc(F)cc2)n1 | · | · | – | · | · | –
Cc1ccc(-c2cc(-c3ccco3)c3c(N)c(C(=O)NN)oc3n2)cc1 | –[9.22 µM] | –[10 µM] | – | – | 3.2µM | –
CCc1ccc(S(=O)(=O)/N=C2\C=C(Nc3ccc(C(=O)O)cc3)C(=O)c3ccccc32)cc1 | · | · | -47.6 | · | · | –
CCCCC[C@H](O)/C=C/[C@H]1[C@H](O)CC(=O)[C@@H]1C/C=C\CCCC(=O)O | – | ? | – | – | – | ?
COc1ccc(-c2cc(=O)n(CCC#N)[nH]2)cc1 | ? | –[10 µM] | – | – | 1.78µM | –
CCOc1ccccc1Nc1sc(C(=O)c2ccc(Cl)cc2)c(N)c1S(=O)(=O)c1ccccc1 | · | · | · | · | · | –
N#Cc1c2ccc(OCC(N)=O)cc2n2ccccc12 | – | – | -37 | – | ? | –
CNc1cc2c(Nc3cccc(Br)c3)ncnc2cn1 | · | · | -50 | · | · | –
COc1ccc(C(=O)n2nc(-c3ccco3)nc2NCc2cccs2)cc1 | · | · | · | · | · | –
Cc1ccc(Nc2nc(N)nc(CCl)n2)cc1 | –[9.22 µM] | –[10 µM] | – | – | – | –
COc1ccccc1OCCNC(=O)CSC(=S)N1CCCC1 | · | · | · | · | · | –
O=C1C=C(Nc2ccccc2)C(=O)c2ccccc21 | 11µM | – | – | – | – | –
O=c1cc(CSc2nnc(NC3CCCCC3)s2)nc2sccn12 | – | – | – | – | – | –
COc1ccc(OC)c(/C=N/N(CCC#N)C2=NS(=O)(=O)c3ccccc32)c1 | · | · | – | · | · | –
C[C@H]1CCCC=CC2C[C@H](OC(=O)CN(C)C)C[C@@H]2[C@@H](O)/C=C\C(=O)O1 (some centres undefined) | · | –[10 µM] | · | –[14.2 µM] | · | ·
CCCCCCCCSc1nnc(CSc2nc3nc(C)cc(C)n3n2)o1 | 22µM | – | – | – | – | –
Cc1ccc(N=Cc2cc(Cc3ccccc3Cl)cc([N+](=O)[O-])c2O)c(O)c1 | ? | ? | – | – | 18µM | –
Cc1ccccc1CN1C[C@@H]2C[C@@H](c3cnc(N4CCOCC4)s3)N3CCC[C@@]23C1=O | 2.51µM | –[10 µM] | – | – | – | –
O=C(O)c1cc(C(=O)C(=O)c2cc(C(=O)O)c(O)c3ccccc23)c2ccccc2c1O | · | –[10 µM] | · | –[14.2 µM] | · | ·
NS(=O)(=O)c1ccc(Nc2ccc([N+](=O)[O-])c3nonc23)cc1 | –[9.22 µM] | –[10 µM] | -33 | – | – | –
Cc1ccc(-n2[nH]c(C)c(/C=N/NC(=O)c3ccc([N+](=O)[O-])cc3)c2=O)c(C)c1 | 13µM | – | – | – | ? | ·
O=C1C(=O)N(CCCc2ccccc2)c2ccccc21 | · | · | – | · | · | ?
Oc1c(C(c2ccccc2Cl)N2CCCC2)ccc2cccnc12 (centres undefined) | ? | –[10 µM] | – | – | ? | ?
CCOC(=O)Cc1nnc2c(Nc3ccc(Cl)cc3)nc3nonc3n12 | 17.8µM | –[10 µM] | – | – | – | –
Nc1nnc(CC(=O)N/N=C/c2cc([N+](=O)[O-])cc(Br)c2O)s1 | –[9.22 µM] | ? | – | – | 11µM | ?
